Source: publication PMC7862700, “An all-to-all approach to the identification of sequence-specific readers for epigenetic DNA modifications on cytosine”

Key:
Assay in all cases: DAPPL (digital affinity profiling via proximity ligation, sequencing); 10 mM Tris-HCl pH 7.5, 50 mM NaCl, 1 mM DTT, 4% glycerol, room temperature, 30 min; GST-TFs on glutathione beads, 16-mer random dsDNA library, 0.1% formaldehyde crosslink after washing; high values mean tight binding
FEV = target: T1, FEV (Homo sapiens, UniProt Q99581 1-238); conditions: protein: recombinant; tags: N-terminal GST; dsDNA, one strand shown
T1 sequence: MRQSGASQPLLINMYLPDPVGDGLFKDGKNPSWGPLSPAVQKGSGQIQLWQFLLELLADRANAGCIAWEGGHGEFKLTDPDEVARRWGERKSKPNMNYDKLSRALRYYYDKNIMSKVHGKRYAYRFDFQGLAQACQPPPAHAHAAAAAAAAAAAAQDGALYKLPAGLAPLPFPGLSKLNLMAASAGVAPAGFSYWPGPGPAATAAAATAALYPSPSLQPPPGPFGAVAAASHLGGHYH
Procedure, shortened: (§1)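 Human transcription factors carrying a GST fusion were produced in yeast, bound to glutathione beads, tagged with DNA barcodes and pooled together with a tag-only sample. Each pool was held with 200 nmole of a random double-stranded 16-mer DNA library in Tris/NaCl/DTT/glycerol buffer for 30 min at room temperature, then washed, crosslinked in 0.1% formaldehyde, proximity-ligated with BsaI/T4 ligase (1 h, 37 °C), PCR-amplified and sequenced on an Illumina NextSeq500. Binding signal is the read frequency of each hexamer for a given factor divided by its frequency in the tag-only sample.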

ETV5 = ETV5 (Homo sapiens, UniProt P41161 1-510); conditions: protein: recombinant; tags: N-terminal GST; dsDNA, one strand shown
Chain of ETV5 (P41161 whole entry): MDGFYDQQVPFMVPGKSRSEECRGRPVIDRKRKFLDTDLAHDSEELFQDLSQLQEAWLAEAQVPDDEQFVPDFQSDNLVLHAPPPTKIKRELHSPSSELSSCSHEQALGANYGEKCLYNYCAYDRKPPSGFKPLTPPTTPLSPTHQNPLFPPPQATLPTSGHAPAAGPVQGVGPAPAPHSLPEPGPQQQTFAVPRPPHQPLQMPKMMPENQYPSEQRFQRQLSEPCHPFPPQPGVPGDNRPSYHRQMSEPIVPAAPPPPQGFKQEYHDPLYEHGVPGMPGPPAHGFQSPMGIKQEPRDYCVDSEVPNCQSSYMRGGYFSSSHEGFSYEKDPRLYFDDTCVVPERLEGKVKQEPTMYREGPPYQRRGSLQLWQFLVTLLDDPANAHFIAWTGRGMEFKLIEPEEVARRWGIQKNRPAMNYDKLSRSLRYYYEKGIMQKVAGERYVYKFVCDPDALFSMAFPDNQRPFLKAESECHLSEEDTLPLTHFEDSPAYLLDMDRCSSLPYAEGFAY
Procedure, shortened: as §1

HSF1 = HSF1 (Homo sapiens, UniProt Q00613 1-529); conditions: protein: recombinant; tags: N-terminal GST; chain copies: 3; dsDNA, one strand shown
Chain of HSF1 (Q00613 whole entry): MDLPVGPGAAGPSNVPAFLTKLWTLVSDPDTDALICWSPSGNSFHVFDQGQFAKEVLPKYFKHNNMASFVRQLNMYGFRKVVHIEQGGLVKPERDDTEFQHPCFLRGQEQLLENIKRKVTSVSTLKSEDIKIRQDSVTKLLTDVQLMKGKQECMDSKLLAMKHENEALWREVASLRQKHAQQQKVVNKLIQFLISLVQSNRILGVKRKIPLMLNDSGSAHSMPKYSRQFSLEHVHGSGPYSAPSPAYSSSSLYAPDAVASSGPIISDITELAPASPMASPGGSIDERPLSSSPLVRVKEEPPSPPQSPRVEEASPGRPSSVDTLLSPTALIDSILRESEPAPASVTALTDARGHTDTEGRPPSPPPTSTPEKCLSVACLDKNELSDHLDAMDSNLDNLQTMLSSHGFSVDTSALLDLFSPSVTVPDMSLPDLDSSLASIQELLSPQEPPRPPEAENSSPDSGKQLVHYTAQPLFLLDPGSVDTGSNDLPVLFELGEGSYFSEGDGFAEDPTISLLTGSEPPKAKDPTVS
Procedure, shortened: as §1

SPIC = target: T2, SPIC (Homo sapiens, UniProt Q8N5J4 1-248); conditions: protein: recombinant; tags: N-terminal GST; dsDNA, one strand shown
T2 sequence: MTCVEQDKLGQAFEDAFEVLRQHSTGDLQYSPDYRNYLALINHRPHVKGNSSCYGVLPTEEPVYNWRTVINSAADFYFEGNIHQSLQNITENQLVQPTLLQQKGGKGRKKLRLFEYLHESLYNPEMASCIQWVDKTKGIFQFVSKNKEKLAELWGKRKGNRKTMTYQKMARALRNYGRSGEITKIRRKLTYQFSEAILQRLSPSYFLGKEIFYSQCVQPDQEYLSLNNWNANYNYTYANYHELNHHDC
Procedure, shortened: as §1

ELF4 = ELF4 (Homo sapiens, UniProt Q99607 1-663); conditions: protein: recombinant; tags: N-terminal GST; dsDNA, one strand shown
Chain of ELF4 (Q99607 whole entry): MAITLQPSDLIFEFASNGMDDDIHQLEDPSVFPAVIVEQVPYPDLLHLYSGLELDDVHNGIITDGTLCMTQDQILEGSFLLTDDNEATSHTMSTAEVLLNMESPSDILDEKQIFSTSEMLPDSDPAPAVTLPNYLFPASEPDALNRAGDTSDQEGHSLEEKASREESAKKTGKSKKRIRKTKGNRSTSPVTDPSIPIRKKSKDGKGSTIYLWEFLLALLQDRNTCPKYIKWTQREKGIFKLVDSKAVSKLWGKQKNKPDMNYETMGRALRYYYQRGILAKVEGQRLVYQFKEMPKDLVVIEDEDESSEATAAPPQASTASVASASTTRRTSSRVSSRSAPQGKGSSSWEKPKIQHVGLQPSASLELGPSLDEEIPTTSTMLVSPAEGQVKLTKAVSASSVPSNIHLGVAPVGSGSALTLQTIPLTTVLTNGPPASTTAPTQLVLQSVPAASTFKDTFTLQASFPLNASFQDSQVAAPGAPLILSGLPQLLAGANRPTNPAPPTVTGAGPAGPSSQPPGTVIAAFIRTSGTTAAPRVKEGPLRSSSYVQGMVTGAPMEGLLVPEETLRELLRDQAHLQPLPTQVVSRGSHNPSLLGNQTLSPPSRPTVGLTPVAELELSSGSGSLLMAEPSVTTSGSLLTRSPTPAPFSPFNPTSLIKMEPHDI
Procedure, shortened: as §1

ELK4 = target: T3, ELK4 (Homo sapiens, UniProt P28324-2 1-405); conditions: protein: recombinant; tags: N-terminal GST; dsDNA, one strand shown
T3 sequence: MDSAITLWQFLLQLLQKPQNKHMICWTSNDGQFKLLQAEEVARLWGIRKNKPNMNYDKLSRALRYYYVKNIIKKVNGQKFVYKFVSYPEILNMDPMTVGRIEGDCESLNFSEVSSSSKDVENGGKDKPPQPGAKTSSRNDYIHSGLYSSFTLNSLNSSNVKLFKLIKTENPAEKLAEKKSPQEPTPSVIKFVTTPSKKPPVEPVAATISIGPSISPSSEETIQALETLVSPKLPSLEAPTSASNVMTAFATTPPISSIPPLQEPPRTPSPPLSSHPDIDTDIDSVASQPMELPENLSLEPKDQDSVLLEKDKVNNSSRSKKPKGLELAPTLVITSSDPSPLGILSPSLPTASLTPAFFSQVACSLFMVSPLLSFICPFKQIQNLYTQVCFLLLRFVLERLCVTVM
Procedure, shortened: as §1

ETV2 = target: T4, ETV2 (Homo sapiens, UniProt O00321 1-342); conditions: protein: recombinant; tags: N-terminal GST; dsDNA, one strand shown
T4 sequence: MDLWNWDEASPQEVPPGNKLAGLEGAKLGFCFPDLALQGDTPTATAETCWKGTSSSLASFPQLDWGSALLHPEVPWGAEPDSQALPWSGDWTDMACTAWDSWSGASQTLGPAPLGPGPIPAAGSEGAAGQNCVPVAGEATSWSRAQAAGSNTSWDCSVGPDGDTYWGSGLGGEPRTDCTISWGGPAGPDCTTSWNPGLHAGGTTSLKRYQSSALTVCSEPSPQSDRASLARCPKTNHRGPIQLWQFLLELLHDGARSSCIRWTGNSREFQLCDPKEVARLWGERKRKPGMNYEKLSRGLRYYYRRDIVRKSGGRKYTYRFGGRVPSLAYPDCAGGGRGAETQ
Procedure, shortened: as §1

ELF3 = target: T5, ELF3 (Homo sapiens, UniProt P78545 1-371); conditions: protein: recombinant; tags: N-terminal GST; dsDNA, one strand shown
T5 sequence: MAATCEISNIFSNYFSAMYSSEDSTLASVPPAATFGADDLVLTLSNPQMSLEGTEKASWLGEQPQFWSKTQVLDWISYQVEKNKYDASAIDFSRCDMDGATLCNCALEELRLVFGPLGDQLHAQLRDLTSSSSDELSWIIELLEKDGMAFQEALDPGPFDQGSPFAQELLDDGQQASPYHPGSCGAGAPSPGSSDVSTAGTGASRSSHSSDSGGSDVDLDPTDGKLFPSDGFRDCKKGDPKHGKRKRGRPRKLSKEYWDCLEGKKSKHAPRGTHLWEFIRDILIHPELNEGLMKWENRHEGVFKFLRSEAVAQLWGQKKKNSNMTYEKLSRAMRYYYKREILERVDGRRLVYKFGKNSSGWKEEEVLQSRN
Procedure, shortened: as §1

CRX = CRX (Homo sapiens, UniProt O43186 1-299); conditions: protein: recombinant; tags: N-terminal GST; dsDNA, one strand shown
Chain of CRX (O43186 whole entry): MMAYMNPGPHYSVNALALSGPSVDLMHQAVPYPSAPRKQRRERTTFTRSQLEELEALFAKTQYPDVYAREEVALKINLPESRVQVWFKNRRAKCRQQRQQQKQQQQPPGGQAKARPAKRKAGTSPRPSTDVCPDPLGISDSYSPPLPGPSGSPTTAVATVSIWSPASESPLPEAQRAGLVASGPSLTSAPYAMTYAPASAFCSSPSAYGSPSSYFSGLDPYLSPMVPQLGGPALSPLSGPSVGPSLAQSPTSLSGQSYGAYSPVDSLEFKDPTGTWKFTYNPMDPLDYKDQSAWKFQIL
Procedure, shortened: as §1

ETV1 = ETV1 (Homo sapiens, UniProt P50549 1-477); conditions: protein: recombinant; tags: N-terminal GST; dsDNA, one strand shown
Chain of ETV1 (P50549 whole entry): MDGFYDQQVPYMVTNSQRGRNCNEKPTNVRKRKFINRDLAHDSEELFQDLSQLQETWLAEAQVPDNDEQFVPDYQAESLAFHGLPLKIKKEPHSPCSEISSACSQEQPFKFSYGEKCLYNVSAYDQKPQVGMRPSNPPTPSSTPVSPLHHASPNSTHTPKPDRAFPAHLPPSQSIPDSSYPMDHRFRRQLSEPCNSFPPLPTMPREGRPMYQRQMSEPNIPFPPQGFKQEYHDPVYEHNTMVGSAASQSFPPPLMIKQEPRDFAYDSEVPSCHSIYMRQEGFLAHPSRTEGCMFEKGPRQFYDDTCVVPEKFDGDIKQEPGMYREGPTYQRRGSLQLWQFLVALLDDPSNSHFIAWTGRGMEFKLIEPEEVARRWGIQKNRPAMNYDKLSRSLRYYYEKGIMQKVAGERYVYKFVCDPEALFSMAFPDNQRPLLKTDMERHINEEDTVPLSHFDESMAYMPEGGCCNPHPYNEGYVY
Procedure, shortened: as §1

Sequence: TTCTAA
- binding signal (FEV): 1.18 fold enrichment (6-mer frequency, TF over GST control)
- binding signal (ETV5): 1.22 fold enrichment (6-mer frequency, TF over GST control)
- binding signal (HSF1): 1.83 fold enrichment (6-mer frequency, TF over GST control)
- binding signal (SPIC): 1.13 fold enrichment (6-mer frequency, TF over GST control)
- binding signal (ELF4): 1.23 fold enrichment (6-mer frequency, TF over GST control)
- binding signal (ELK4): 1.22 fold enrichment (6-mer frequency, TF over GST control)
- binding signal (ETV2): 1.26 fold enrichment (6-mer frequency, TF over GST control)
- binding signal (ELF3): 1.04 fold enrichment (6-mer frequency, TF over GST control)
- binding signal (CRX): 1.84 fold enrichment (6-mer frequency, TF over GST control)
- binding signal (ETV1): 1.21 fold enrichment (6-mer frequency, TF over GST control)
